# Measurements published in ChEMBL document CHEMBL4513216, “Probing the Open Global Health Chemical Diversity Library for Multistage-Active Starting Points for Next-Generation Antimalarials” (ACS Infect Dis, 2020).
# Among all 69,000 compounds or so, about 8,600 (12%) showed an effect of 50% or more. For the sample, strong results were picked, then their nearest neighbours and some compounds at random.
# Test system: Plasmodium berghei
# Experiment: Screen against P. berghei liver stage (PbLuc), transformed with Luciferase, at 10uM
# Assay type: functional, HepG2
# Conditions: tested at 10 uM
row,Structure (SMILES),INHIBITION [%]
1,CSCC(CCO)NC(=O)Nc1cccc(Br)c1C (configuration not stated),36.8
2,COc1cccc(OC2CN(C(=O)c3cc(CC(C)C)nn3C)C2)c1,79.2
3,CCOCC(=O)N1C[C@H]2CCC[C@@]2(COC)C1,-0.284
4,Cc1cc(C)n(-c2ccc(N3CCCSCC3)nc2)n1,25.8
5,COCC1CN(CC2CC2)Cc2nccn2C1 (configuration not stated),35.7
6,CCc1nc(CN(C)C2CCN(Cc3nnc(C4CCC4)o3)C2)no1 (configuration not stated),21.5
7,CC(C)(C)CN1CCCC12Cc1ccccc1CNC2=O (configuration not stated),32.5
8,Cc1cc(C(=O)NC2CCc3c(ccc(=O)n3CC3CC3)C2)no1 (configuration not stated),36.5
9,CN1CCOC(C(=O)Nc2nc(-c3ccccc3F)n[nH]2)C1 (configuration not stated),-35.9
10,Cc1cc(C)nc(N2CCC(c3cccc(CCC(=O)O)n3)CC2)n1,4.13
11,CCC(C)CS(=O)(=O)NC(=O)C1CCC1 (configuration not stated),62.3
12,O=C(COc1ccc(Cl)cc1Cl)N1CCCSCC1CN1CCOCC1 (configuration not stated),60.1
13,Cc1cc(NCC2CCCCC2)n2ncnc2n1,9.8
14,Cc1cc(CN2CCCC2)cc(Oc2ccc3c(c2)CC(CN)O3)c1 (configuration not stated),4.68
15,COCC1CN(C(=O)Cc2ccccn2)Cc2cn(CC3CC3)nc21 (configuration not stated),-26
16,Cc1ccc(-c2nc(CN3CCCC(Cn4cncn4)C3)cs2)o1 (configuration not stated),-7.35

row,Structure (SMILES),INHIBITION [%]
1,CN1C(=O)[C@@H]2CC[C@H]1CN(C(=O)Nc1cccc3ccccc13)C2,-42.1
2,Cn1ncc2c(N[C@@H]3CS(=O)(=O)C[C@H]3O)nc(C(C)(C)C)nc21,54.4
3,COc1ccnc(CN2CCC(O)(c3ccc(C)cn3)CC2)c1OC,-23.4
4,COc1nc(C)c(C(=O)N2CCC(C(O)Cc3ccccc3)CC2)s1 (configuration not stated),18.5
5,CCOC(=O)c1cnn(C2CCN(C(=O)CCC(C)C)CC2)c1N,38.3
6,Cc1cc(-c2cnc(N3CCC(C(N)=O)CC3)nc2C(C)C)on1,77.1
7,CN(C)Cc1nn(C)c2c1CN(C(=O)Nc1cccc(F)c1)C2,-36.2
8,O=S(=O)(c1cccs1)N1CCN2C[C@H](OCC3CC3)C[C@H]2C1,8.85
9,Cn1ccnc1CN1CCN(CCOc2ccccc2F)CC1,7.27
10,FC(F)CN1CCC(NCCc2ccc(-n3cccn3)cc2)CC1,6.83
11,CCn1nnc2c1C(COCCN(C)C)CN(S(=O)(=O)CC)C2 (configuration not stated),52.6
12,CCN(CC)CC(=O)N(C)C(c1cccc(F)c1)c1ccccn1 (configuration not stated),-4.16
13,COCCOc1ncccc1C(=O)Nc1ccc(-n2cncn2)c(F)c1,13.1
14,O=C(NCCn1cccn1)c1nnc2ccccc2n1,68.5
15,O=C(COc1ccccc1)NCCNC(=O)c1scnc1Cl,23.5
16,Cn1cnnc1CN1CCC2(CCC(=O)N(Cc3ccccc3)C2)CC1,76.2
